# Laboratory results reported in paper PMC7862700, “An all-to-all approach to the identification of sequence-specific readers for epigenetic DNA modifications on cytosine”.
# Assays:
# Assay in all cases: DAPPL (digital affinity profiling via proximity ligation, sequencing); 10 mM Tris-HCl pH 7.5, 50 mM NaCl, 1 mM DTT, 4% glycerol, room temperature, 30 min; GST-TFs on glutathione beads, 16-mer random dsDNA library, 0.1% formaldehyde crosslink after washing; high values mean tight binding
# Settings in all cases: protein: recombinant; tags: N-terminal GST; dsDNA, one strand shown
# FLI1 = biological target: T1, FLI1 (Homo sapiens, UniProt Q01543 1-452)
# T1 sequence: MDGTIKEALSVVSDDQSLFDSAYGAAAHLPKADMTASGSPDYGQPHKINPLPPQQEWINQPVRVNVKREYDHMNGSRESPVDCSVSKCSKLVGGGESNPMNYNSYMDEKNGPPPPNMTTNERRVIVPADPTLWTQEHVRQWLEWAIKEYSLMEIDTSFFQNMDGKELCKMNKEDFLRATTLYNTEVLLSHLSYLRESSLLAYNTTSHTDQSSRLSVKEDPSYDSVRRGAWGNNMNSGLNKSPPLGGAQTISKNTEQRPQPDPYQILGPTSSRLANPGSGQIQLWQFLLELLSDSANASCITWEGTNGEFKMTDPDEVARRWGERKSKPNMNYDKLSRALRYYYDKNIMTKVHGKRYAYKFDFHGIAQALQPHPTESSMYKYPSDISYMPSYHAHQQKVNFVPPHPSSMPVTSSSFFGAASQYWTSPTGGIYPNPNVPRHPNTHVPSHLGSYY
# Procedure, shortened: (§1)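 Human transcription factors carrying a GST fusion were produced in yeast, bound to glutathione beads, tagged with DNA barcodes and pooled together with a tag-only sample. Each pool was held with 200 nmole of a random double-stranded 16-mer DNA library in Tris/NaCl/DTT/glycerol buffer for 30 min at room temperature, then washed, crosslinked in 0.1% formaldehyde, proximity-ligated with BsaI/T4 ligase (1 h, 37 °C), PCR-amplified and sequenced on an Illumina NextSeq500. Binding signal is the read frequency of each hexamer for a given factor divided by its frequency in the tag-only sample.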
# ELK1 = biological target: T2, ELK1 (Homo sapiens, UniProt P19419 1-428)
# T2 sequence: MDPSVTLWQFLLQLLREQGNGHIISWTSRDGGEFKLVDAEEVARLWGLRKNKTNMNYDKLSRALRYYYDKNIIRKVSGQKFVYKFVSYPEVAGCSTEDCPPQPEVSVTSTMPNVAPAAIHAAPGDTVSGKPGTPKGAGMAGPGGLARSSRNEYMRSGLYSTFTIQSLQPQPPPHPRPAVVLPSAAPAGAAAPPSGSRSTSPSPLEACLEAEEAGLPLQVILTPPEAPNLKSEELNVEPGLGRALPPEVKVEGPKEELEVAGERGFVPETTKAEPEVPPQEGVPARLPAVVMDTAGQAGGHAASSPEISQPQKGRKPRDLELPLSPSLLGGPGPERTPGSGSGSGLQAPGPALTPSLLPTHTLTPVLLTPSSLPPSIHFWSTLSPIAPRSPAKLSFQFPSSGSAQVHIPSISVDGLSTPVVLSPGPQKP
# Procedure, shortened: as §1
# GABPA = biological target: T3, GABPA (Homo sapiens, UniProt Q06546 1-454)
# T3 sequence: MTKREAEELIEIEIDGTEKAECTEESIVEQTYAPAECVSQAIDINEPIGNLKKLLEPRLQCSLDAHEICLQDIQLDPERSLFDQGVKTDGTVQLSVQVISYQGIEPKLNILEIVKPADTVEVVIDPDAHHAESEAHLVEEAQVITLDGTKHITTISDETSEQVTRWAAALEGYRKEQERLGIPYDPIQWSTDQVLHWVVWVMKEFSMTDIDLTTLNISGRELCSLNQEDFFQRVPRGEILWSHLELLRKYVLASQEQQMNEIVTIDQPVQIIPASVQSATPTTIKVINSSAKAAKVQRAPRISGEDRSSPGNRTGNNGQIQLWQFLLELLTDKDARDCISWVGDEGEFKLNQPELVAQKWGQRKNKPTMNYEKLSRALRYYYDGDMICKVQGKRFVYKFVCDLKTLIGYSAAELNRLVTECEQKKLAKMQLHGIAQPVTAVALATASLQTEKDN
# Procedure, shortened: as §1
# ERG = biological target: T4, ERG (Homo sapiens, UniProt P11308 1-479)
# T4 sequence: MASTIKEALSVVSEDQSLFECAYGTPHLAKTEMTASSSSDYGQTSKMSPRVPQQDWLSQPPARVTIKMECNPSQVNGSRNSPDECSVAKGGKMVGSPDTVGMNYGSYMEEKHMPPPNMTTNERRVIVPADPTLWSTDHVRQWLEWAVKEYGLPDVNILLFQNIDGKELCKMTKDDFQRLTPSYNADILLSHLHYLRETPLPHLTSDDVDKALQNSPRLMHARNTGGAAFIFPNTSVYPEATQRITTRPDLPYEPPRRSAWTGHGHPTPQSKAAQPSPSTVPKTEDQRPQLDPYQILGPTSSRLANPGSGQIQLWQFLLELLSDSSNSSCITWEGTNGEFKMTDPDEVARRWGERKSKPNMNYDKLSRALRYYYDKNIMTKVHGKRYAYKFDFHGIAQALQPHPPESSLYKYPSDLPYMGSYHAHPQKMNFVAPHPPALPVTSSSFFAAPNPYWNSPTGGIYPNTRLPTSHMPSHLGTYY
# Procedure, shortened: as §1
# ELF1 = ELF1 (Homo sapiens, UniProt P32519 1-619)
# Chain of ELF1 (P32519 whole entry): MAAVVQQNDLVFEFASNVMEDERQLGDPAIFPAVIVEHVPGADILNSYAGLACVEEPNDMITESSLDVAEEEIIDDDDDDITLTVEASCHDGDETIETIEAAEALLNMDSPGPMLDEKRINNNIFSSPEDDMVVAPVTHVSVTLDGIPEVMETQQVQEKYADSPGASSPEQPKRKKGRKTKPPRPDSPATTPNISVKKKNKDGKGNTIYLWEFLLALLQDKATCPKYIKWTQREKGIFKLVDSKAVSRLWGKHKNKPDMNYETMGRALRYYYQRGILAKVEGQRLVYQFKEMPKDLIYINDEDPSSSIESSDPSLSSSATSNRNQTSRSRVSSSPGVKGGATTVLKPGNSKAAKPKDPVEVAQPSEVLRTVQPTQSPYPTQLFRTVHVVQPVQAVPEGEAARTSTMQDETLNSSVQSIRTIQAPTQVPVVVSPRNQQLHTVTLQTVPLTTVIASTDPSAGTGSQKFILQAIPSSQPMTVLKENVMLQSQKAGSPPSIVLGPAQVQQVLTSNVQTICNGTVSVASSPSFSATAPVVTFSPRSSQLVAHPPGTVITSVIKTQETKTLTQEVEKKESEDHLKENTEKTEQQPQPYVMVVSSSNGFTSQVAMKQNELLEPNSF
# Procedure, shortened: as §1
# EHF = biological target: T5, EHF (Homo sapiens, UniProt Q9NZC4 1-300)
# T5 sequence: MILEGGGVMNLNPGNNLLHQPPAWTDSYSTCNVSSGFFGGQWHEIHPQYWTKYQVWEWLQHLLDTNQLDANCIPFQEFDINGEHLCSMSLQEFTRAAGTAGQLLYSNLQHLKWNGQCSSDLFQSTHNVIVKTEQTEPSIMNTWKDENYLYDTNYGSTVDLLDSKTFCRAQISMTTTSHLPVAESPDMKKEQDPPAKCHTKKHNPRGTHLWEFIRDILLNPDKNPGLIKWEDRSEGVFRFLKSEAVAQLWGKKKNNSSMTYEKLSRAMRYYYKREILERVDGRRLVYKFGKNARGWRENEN
# Procedure, shortened: as §1
# SPI1 = SPI1 (Homo sapiens, UniProt P17947 1-270)
# Procedure, shortened: as §1
# SPIB = SPIB (Homo sapiens, UniProt Q01892 1-262)
# Chain of SPIB (Q01892 whole entry): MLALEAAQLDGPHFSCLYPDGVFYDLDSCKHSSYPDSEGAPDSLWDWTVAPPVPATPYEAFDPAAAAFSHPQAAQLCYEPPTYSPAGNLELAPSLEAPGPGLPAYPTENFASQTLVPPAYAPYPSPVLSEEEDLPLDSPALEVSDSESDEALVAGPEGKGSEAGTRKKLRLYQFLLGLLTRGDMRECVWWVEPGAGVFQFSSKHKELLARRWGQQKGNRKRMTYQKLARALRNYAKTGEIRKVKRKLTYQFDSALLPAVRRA
# Procedure, shortened: as §1
# ELK3 = biological target: T6, ELK3 (Homo sapiens, UniProt P41970 1-407)
# T6 sequence: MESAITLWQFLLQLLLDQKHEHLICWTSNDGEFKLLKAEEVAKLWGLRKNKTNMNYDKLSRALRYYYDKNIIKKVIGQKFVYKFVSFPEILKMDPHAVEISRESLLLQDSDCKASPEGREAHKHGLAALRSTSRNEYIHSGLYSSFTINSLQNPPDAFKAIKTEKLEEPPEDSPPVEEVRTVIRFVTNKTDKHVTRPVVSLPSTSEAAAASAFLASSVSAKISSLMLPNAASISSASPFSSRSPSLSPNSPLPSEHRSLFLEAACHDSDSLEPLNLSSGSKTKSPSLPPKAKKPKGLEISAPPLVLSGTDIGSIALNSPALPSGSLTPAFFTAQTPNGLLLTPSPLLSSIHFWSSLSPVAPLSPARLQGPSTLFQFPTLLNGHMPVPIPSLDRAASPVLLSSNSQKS
# Procedure, shortened: as §1
sequence,measurement,setting,value
CTATAT,binding signal,FLI1,"1.38 fold enrichment (6-mer frequency, TF over GST control)"
same,binding signal,ELK1,"1.42 fold enrichment (6-mer frequency, TF over GST control)"
same,binding signal,GABPA,"1.35 fold enrichment (6-mer frequency, TF over GST control)"
same,binding signal,ERG,"1.34 fold enrichment (6-mer frequency, TF over GST control)"
same,binding signal,ELF1,"1.5 fold enrichment (6-mer frequency, TF over GST control)"
same,binding signal,EHF,"1.42 fold enrichment (6-mer frequency, TF over GST control)"
same,binding signal,SPI1,"1.32 fold enrichment (6-mer frequency, TF over GST control)"
same,binding signal,SPIB,"1.47 fold enrichment (6-mer frequency, TF over GST control)"
same,binding signal,ELK3,"1.47 fold enrichment (6-mer frequency, TF over GST control)"
TTTGAC,binding signal,FLI1,"1.57 fold enrichment (6-mer frequency, TF over GST control)"
same,binding signal,ELK1,"1.59 fold enrichment (6-mer frequency, TF over GST control)"
same,binding signal,GABPA,"1.55 fold enrichment (6-mer frequency, TF over GST control)"
same,binding signal,ERG,"1.45 fold enrichment (6-mer frequency, TF over GST control)"
same,binding signal,ELF1,"1.4 fold enrichment (6-mer frequency, TF over GST control)"
same,binding signal,EHF,"1.35 fold enrichment (6-mer frequency, TF over GST control)"
same,binding signal,SPI1,"1.34 fold enrichment (6-mer frequency, TF over GST control)"
same,binding signal,SPIB,"1.35 fold enrichment (6-mer frequency, TF over GST control)"
same,binding signal,ELK3,"1.34 fold enrichment (6-mer frequency, TF over GST control)"
CCCGAC,binding signal,FLI1,"1.31 fold enrichment (6-mer frequency, TF over GST control)"
same,binding signal,ELK1,"1.28 fold enrichment (6-mer frequency, TF over GST control)"
same,binding signal,GABPA,"1.39 fold enrichment (6-mer frequency, TF over GST control)"
same,binding signal,ERG,"1.43 fold enrichment (6-mer frequency, TF over GST control)"
same,binding signal,ELF1,"1.42 fold enrichment (6-mer frequency, TF over GST control)"
same,binding signal,EHF,"1.31 fold enrichment (6-mer frequency, TF over GST control)"
same,binding signal,SPI1,"1.29 fold enrichment (6-mer frequency, TF over GST control)"
same,binding signal,SPIB,"1.44 fold enrichment (6-mer frequency, TF over GST control)"
same,binding signal,ELK3,"1.43 fold enrichment (6-mer frequency, TF over GST control)"
CTTTGT,binding signal,FLI1,"1.34 fold enrichment (6-mer frequency, TF over GST control)"
same,binding signal,ELK1,"1.3 fold enrichment (6-mer frequency, TF over GST control)"
same,binding signal,GABPA,"1.2 fold enrichment (6-mer frequency, TF over GST control)"
same,binding signal,ERG,"1.27 fold enrichment (6-mer frequency, TF over GST control)"
same,binding signal,ELF1,"1.36 fold enrichment (6-mer frequency, TF over GST control)"
same,binding signal,EHF,"1.48 fold enrichment (6-mer frequency, TF over GST control)"
same,binding signal,SPI1,"1.36 fold enrichment (6-mer frequency, TF over GST control)"
same,binding signal,SPIB,"1.22 fold enrichment (6-mer frequency, TF over GST control)"
same,binding signal,ELK3,"1.29 fold enrichment (6-mer frequency, TF over GST control)"
GCTCCA,binding signal,FLI1,"1.23 fold enrichment (6-mer frequency, TF over GST control)"
same,binding signal,ELK1,"1.17 fold enrichment (6-mer frequency, TF over GST control)"
same,binding signal,GABPA,"1.33 fold enrichment (6-mer frequency, TF over GST control)"
same,binding signal,ERG,"1.18 fold enrichment (6-mer frequency, TF over GST control)"
same,binding signal,ELF1,"1.2 fold enrichment (6-mer frequency, TF over GST control)"
same,binding signal,EHF,"1.19 fold enrichment (6-mer frequency, TF over GST control)"
same,binding signal,SPI1,"1.28 fold enrichment (6-mer frequency, TF over GST control)"
same,binding signal,SPIB,"1.3 fold enrichment (6-mer frequency, TF over GST control)"
same,binding signal,ELK3,"1.17 fold enrichment (6-mer frequency, TF over GST control)"
TTGGTA,binding signal,FLI1,"1.23 fold enrichment (6-mer frequency, TF over GST control)"
same,binding signal,ELK1,"1.3 fold enrichment (6-mer frequency, TF over GST control)"
same,binding signal,GABPA,"1.22 fold enrichment (6-mer frequency, TF over GST control)"
same,binding signal,ERG,"1.13 fold enrichment (6-mer frequency, TF over GST control)"
same,binding signal,ELF1,"1.19 fold enrichment (6-mer frequency, TF over GST control)"
same,binding signal,EHF,"1.21 fold enrichment (6-mer frequency, TF over GST control)"
same,binding signal,SPI1,"1.23 fold enrichment (6-mer frequency, TF over GST control)"
same,binding signal,SPIB,"1.33 fold enrichment (6-mer frequency, TF over GST control)"
same,binding signal,ELK3,"1.2 fold enrichment (6-mer frequency, TF over GST control)"
CTTGGG,binding signal,FLI1,"1.24 fold enrichment (6-mer frequency, TF over GST control)"
same,binding signal,ELK1,"1.38 fold enrichment (6-mer frequency, TF over GST control)"
same,binding signal,GABPA,"1.36 fold enrichment (6-mer frequency, TF over GST control)"
same,binding signal,ERG,"1.29 fold enrichment (6-mer frequency, TF over GST control)"
same,binding signal,ELF1,"1.26 fold enrichment (6-mer frequency, TF over GST control)"
same,binding signal,EHF,"1.14 fold enrichment (6-mer frequency, TF over GST control)"
same,binding signal,SPI1,"1.29 fold enrichment (6-mer frequency, TF over GST control)"
same,binding signal,SPIB,"1.39 fold enrichment (6-mer frequency, TF over GST control)"
same,binding signal,ELK3,"1.47 fold enrichment (6-mer frequency, TF over GST control)"
CTTATA,binding signal,FLI1,"1.3 fold enrichment (6-mer frequency, TF over GST control)"
same,binding signal,ELK1,"1.33 fold enrichment (6-mer frequency, TF over GST control)"
same,binding signal,GABPA,"1.41 fold enrichment (6-mer frequency, TF over GST control)"
same,binding signal,ERG,"1.28 fold enrichment (6-mer frequency, TF over GST control)"
same,binding signal,ELF1,"1.33 fold enrichment (6-mer frequency, TF over GST control)"
same,binding signal,EHF,"1.4 fold enrichment (6-mer frequency, TF over GST control)"
same,binding signal,SPI1,"1.43 fold enrichment (6-mer frequency, TF over GST control)"
same,binding signal,SPIB,"1.39 fold enrichment (6-mer frequency, TF over GST control)"
same,binding signal,ELK3,"1.29 fold enrichment (6-mer frequency, TF over GST control)"
